Drawing on PubChem BioAssay AID687028 (Broad Institute, 2013), this text covers outcome for 28 compounds.

Screen size: about 1,400 compounds; about 55 (4%) were called active. How the calls were made is not given here. Not all results are given here. A call without a number means that no potency is given here. Potency and affinity values are given separately.

The nature of the test: A549 cell toxicity, dose response, cytotoxicity control, plate reader, cherry-pick samples (AID 687028).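 Further: cells incubated with compound for three days before reading.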 Particulars: series mostly up to 19.5 µM.
In the case of `COc1ccc(-c2cnc3c(NC(C)=O)cc(-c4ccccc4OC)cn23)cc1OC`, the compound was called inactive.

Turning to `O=C(OCc1ccccc1)N1CCC2CC1c1ccc(-c3ccc4c(c3)OCO4)cc12` (stereo not drawn), the compound was classed as inactive.

`Cc1cc(F)ccc1S(=O)(=O)Nc1ncnc2scc(-c3ccc(F)cc3)c12`: the call was inactive. As to `C[C@@H]1CN([C@@H](C)CO)C(=O)c2cc(NC(=O)Nc3ccc(C(F)(F)F)cc3)ccc2O[C@@H]1CN(C)C(=O)NC1CCCCC1`, the compound was called inactive. As to `CC1(C(=O)NCc2ccccc2)CN(S(C)(=O)=O)CC(=O)N1CCc1ccccc1F` (stereo not drawn), the compound was classed as inactive. `COc1ccccc1S(=O)(=O)N(C)C[C@H]1Oc2cc(C#CCC(C)C)ccc2S(=O)(=O)N([C@@H](C)CO)C[C@@H]1C`: the result was inactive.

With `Cc1ccc2oc3c(c(=O)c2c1)C(c1cccc(Cl)c1)N(CCCN1CCOCC1)C3=O` (stereo not drawn), the call was inactive. For the compound `O=C(NCc1ccccn1)C(=O)NCC1OCCN1S(=O)(=O)c1ccc(Br)cc1` (stereo not drawn), the compound was classed as inactive. For the compound `O=C(c1ccc2c(c1)OCO2)N1CCC(Cc2ccccc2)CC1`, the call was inactive.

Regarding `CC1(NC(=O)c2cc(Cl)nc3ccccc23)CCS(=O)(=O)C1` (stereo not drawn), the compound was classed as inactive. Turning to `COc1ccc(Cl)cc1N1C(=O)CC(N2CCN(S(=O)(=O)c3ccccc3F)CC2)C1=O` (stereo not drawn), the call was inactive.

`CN(C)c1ccc(-c2cc3ccccc3c(=O)o2)cc1`: the compound was called inactive. For the compound `Cc1ccc(C)c(C(Nc2ccccc2)c2ccc3ccc(C)nc3c2O)c1` (stereo not drawn), the compound was classed as inactive.

For the compound `CCOC(=O)Cc1sc(N)nc1C`, the outcome was inactive.

On to `O=C(Nc1cccc(Cl)c1)c1ccccc1`, for which the call was inactive. On to `CCCCCNC(=O)c1[nH]c(C(F)(F)F)nc1-c1ccccc1`, for which the result was inactive. As to `COC(=O)c1ccc2nc(C3CCCCC3)c(Cc3ccccc3OC)n2c1`, the result was inactive. Turning to `CCCCNC(=O)c1ccc(NS(=O)(=O)c2ccc3[nH]c(=O)[nH]c3c2)cc1`, the result was inactive. Turning to `COc1cc(NC(C)=O)c2ncccc2c1Br`, the result was inactive.

`CC(=O)Nc1cccc2ncccc12`: the call was inactive. In the case of `CCOc1cc(CNCCN2CCOCC2)ccc1OCc1ccccc1Cl`, the call was inactive.

`CC1=NCCN1CCNC(=O)Nc1ccc(C(C)(C)C)cc1`: the compound was classed as inactive. For the compound `C[C@H](CO)N1C[C@H](C)[C@H](CN(C)C)Oc2ncc(C#CC3CC3)cc2C1=O`, the call was inactive.

Regarding `C/C=C/c1ccc([C@H]2[C@@H](CO)N3CCCCN(S(=O)(=O)c4ccccc4)C[C@@H]23)cc1`, the compound was classed as inactive. In the case of `C[C@H](CO)N1C[C@H](C)[C@H](CN(C)C(=O)c2ccccc2)Oc2cc(C3=CCCCC3)ccc2S1(=O)=O`, the compound was classed as inactive.

Turning to `Cc1ccc(S(=O)(=O)N(C)C[C@H]2Oc3ccc(NS(=O)(=O)c4ccc(F)cc4)cc3C(=O)N([C@H](C)CO)C[C@@H]2C)cc1`, the result was inactive. As for `Cc1cc(O)c(C(C)C)cc1NC(=O)c1ccccc1Cl`, the compound was classed as inactive. With `Cc1ccc(OCCCCNC(C)c2ccccc2)c(C)c1` (stereo not drawn), the outcome was inactive.
